Assay [1] addresses HOXB4 (Homo sapiens, UniProt P17483 148-234). Nature of the assay: PBM; 200 nM protein, PBS. As to conditions: dsDNA, one strand shown.
Assay [2] addresses HOXB4 (Homo sapiens, UniProt P17483 148-234, V174I). Nature of the assay: PBM; 200 nM protein, PBS. Conditions: dsDNA, one strand shown.

Chain of HOXB4 (Homo sapiens, UniProt P17483 148-234) (P17483 148-234): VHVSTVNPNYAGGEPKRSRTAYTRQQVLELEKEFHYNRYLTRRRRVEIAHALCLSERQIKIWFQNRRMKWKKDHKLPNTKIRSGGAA
Chain of HOXB4 (Homo sapiens, UniProt P17483 148-234, V174I) (P17483 148-234 V174I): as the sequence (P17483 148-234) above, with V27I counted along it

As to CTATTTGA, the binding signal is 9.99 upbm affinity estimate (log intensity, higher = more binding, comparable within an allelic series) in assay [1] and 9.85 upbm affinity estimate (log intensity, higher = more binding, comparable within an allelic series) in assay [2].
On to ACACGAGC, for which the binding signal in assay [1] is 7.84 upbm affinity estimate (log intensity, higher = more binding, comparable within an allelic series); in assay [2], 7.68 upbm affinity estimate (log intensity, higher = more binding, comparable within an allelic series).
As for CCTGATTA, the binding signal in assay [1] was 11.8 upbm affinity estimate (log intensity, higher = more binding, comparable within an allelic series); in assay [2], 12.4 upbm affinity estimate (log intensity, higher = more binding, comparable within an allelic series).
For the sequence CTACCGCC, the binding signal was 7.59 upbm affinity estimate (log intensity, higher = more binding, comparable within an allelic series) in assay [1] and 7.48 upbm affinity estimate (log intensity, higher = more binding, comparable within an allelic series) in assay [2].
In the case of ATCTCTTA, the binding signal in assay [1] is 9.96 upbm affinity estimate (log intensity, higher = more binding, comparable within an allelic series); in assay [2], 9.9 upbm affinity estimate (log intensity, higher = more binding, comparable within an allelic series).
Turning to CCTGTCCC, the binding signal is 7.61 upbm affinity estimate (log intensity, higher = more binding, comparable within an allelic series) in assay [1] and 7.76 upbm affinity estimate (log intensity, higher = more binding, comparable within an allelic series) in assay [2].
With GTTATAGA, the binding signal was 9.85 upbm affinity estimate (log intensity, higher = more binding, comparable within an allelic series) in assay [1] and 9.7 upbm affinity estimate (log intensity, higher = more binding, comparable within an allelic series) in assay [2].
For the sequence AACCCCCC, the binding signal is 7.54 upbm affinity estimate (log intensity, higher = more binding, comparable within an allelic series) in assay [1] and 7.42 upbm affinity estimate (log intensity, higher = more binding, comparable within an allelic series) in assay [2].
As for GAATGAAC, the binding signal in assay [1] is 8.91 upbm affinity estimate (log intensity, higher = more binding, comparable within an allelic series); in assay [2] it was 8.78 upbm affinity estimate (log intensity, higher = more binding, comparable within an allelic series).
As to CCACAGGC, the binding signal was 7.72 upbm affinity estimate (log intensity, higher = more binding, comparable within an allelic series) in assay [1] and 7.85 upbm affinity estimate (log intensity, higher = more binding, comparable within an allelic series) in assay [2].
In the case of AATTTCTG, the binding signal is 9.75 upbm affinity estimate (log intensity, higher = more binding, comparable within an allelic series) in assay [1] and 9.62 upbm affinity estimate (log intensity, higher = more binding, comparable within an allelic series) in assay [2].
CCTGCGTC: the binding signal in assay [1] was 7.55 upbm affinity estimate (log intensity, higher = more binding, comparable within an allelic series); in assay [2], 7.44 upbm affinity estimate (log intensity, higher = more binding, comparable within an allelic series).
For CCCGTGCG, the binding signal is 7.96 upbm affinity estimate (log intensity, higher = more binding, comparable within an allelic series) in assay [1] and 7.88 upbm affinity estimate (log intensity, higher = more binding, comparable within an allelic series) in assay [2].
For the sequence AGACCCGA, the binding signal is 7.82 upbm affinity estimate (log intensity, higher = more binding, comparable within an allelic series) in assay [1] and 7.69 upbm affinity estimate (log intensity, higher = more binding, comparable within an allelic series) in assay [2].
In the case of AATTGGTA, the binding signal in assay [1] was 10.7 upbm affinity estimate (log intensity, higher = more binding, comparable within an allelic series); in assay [2], 11 upbm affinity estimate (log intensity, higher = more binding, comparable within an allelic series).
In the case of GGACCGAC, the binding signal was 7.66 upbm affinity estimate (log intensity, higher = more binding, comparable within an allelic series) in assay [1] and 7.41 upbm affinity estimate (log intensity, higher = more binding, comparable within an allelic series) in assay [2].
CGCCGTGC: the binding signal was 7.83 upbm affinity estimate (log intensity, higher = more binding, comparable within an allelic series) in assay [1] and 7.83 upbm affinity estimate (log intensity, higher = more binding, comparable within an allelic series) in assay [2].
In the case of GAGCTGCA, the binding signal in assay [1] was 7.7 upbm affinity estimate (log intensity, higher = more binding, comparable within an allelic series); in assay [2] it was 7.45 upbm affinity estimate (log intensity, higher = more binding, comparable within an allelic series).
Turning to CACGTGCG, the binding signal in assay [1] is 7.64 upbm affinity estimate (log intensity, higher = more binding, comparable within an allelic series); in assay [2] it was 7.71 upbm affinity estimate (log intensity, higher = more binding, comparable within an allelic series).
Take ATCGTTCC: the binding signal is 9.81 upbm affinity estimate (log intensity, higher = more binding, comparable within an allelic series) in assay [1] and 9.76 upbm affinity estimate (log intensity, higher = more binding, comparable within an allelic series) in assay [2].
Turning to ACAACGAT, the binding signal was 9.88 upbm affinity estimate (log intensity, higher = more binding, comparable within an allelic series) in assay [1] and 9.27 upbm affinity estimate (log intensity, higher = more binding, comparable within an allelic series) in assay [2].
For GAATAATC, the binding signal in assay [1] was 11.1 upbm affinity estimate (log intensity, higher = more binding, comparable within an allelic series); in assay [2], 11.3 upbm affinity estimate (log intensity, higher = more binding, comparable within an allelic series).
For AATGGTCA, the binding signal was 10.4 upbm affinity estimate (log intensity, higher = more binding, comparable within an allelic series) in assay [1] and 10.5 upbm affinity estimate (log intensity, higher = more binding, comparable within an allelic series) in assay [2].
For the sequence CCAGTTGC, the binding signal is 7.75 upbm affinity estimate (log intensity, higher = more binding, comparable within an allelic series) in assay [1] and 7.61 upbm affinity estimate (log intensity, higher = more binding, comparable within an allelic series) in assay [2].
TCATTGGA: the binding signal in assay [1] was 10.1 upbm affinity estimate (log intensity, higher = more binding, comparable within an allelic series); in assay [2], 9.83 upbm affinity estimate (log intensity, higher = more binding, comparable within an allelic series).
Take AATGTACC: the binding signal in assay [1] was 10.2 upbm affinity estimate (log intensity, higher = more binding, comparable within an allelic series); in assay [2], 10.3 upbm affinity estimate (log intensity, higher = more binding, comparable within an allelic series).
With ACGTGGCG, the binding signal is 7.5 upbm affinity estimate (log intensity, higher = more binding, comparable within an allelic series) in assay [1] and 7.6 upbm affinity estimate (log intensity, higher = more binding, comparable within an allelic series) in assay [2].
Regarding TAGATTGA, the binding signal was 10.2 upbm affinity estimate (log intensity, higher = more binding, comparable within an allelic series) in assay [1] and 10.3 upbm affinity estimate (log intensity, higher = more binding, comparable within an allelic series) in assay [2].
CAACAGAG: the binding signal in assay [1] is 7.94 upbm affinity estimate (log intensity, higher = more binding, comparable within an allelic series); in assay [2], 7.66 upbm affinity estimate (log intensity, higher = more binding, comparable within an allelic series).
Turning to AATAGCCA, the binding signal in assay [1] was 10.2 upbm affinity estimate (log intensity, higher = more binding, comparable within an allelic series); in assay [2], 10.3 upbm affinity estimate (log intensity, higher = more binding, comparable within an allelic series).
Regarding GCAATTTA, the binding signal in assay [1] is 11.5 upbm affinity estimate (log intensity, higher = more binding, comparable within an allelic series); in assay [2], 11.7 upbm affinity estimate (log intensity, higher = more binding, comparable within an allelic series).
Turning to GTGATGGA, the binding signal in assay [1] is 9.37 upbm affinity estimate (log intensity, higher = more binding, comparable within an allelic series); in assay [2] it was 9.3 upbm affinity estimate (log intensity, higher = more binding, comparable within an allelic series).
For the sequence AAAATTAC, the binding signal in assay [1] is 11.3 upbm affinity estimate (log intensity, higher = more binding, comparable within an allelic series); in assay [2], 11.7 upbm affinity estimate (log intensity, higher = more binding, comparable within an allelic series).
On to AGGAGGAG, for which the binding signal in assay [1] was 7.49 upbm affinity estimate (log intensity, higher = more binding, comparable within an allelic series); in assay [2], 7.57 upbm affinity estimate (log intensity, higher = more binding, comparable within an allelic series).
For GGCTAATA, the binding signal is 11.6 upbm affinity estimate (log intensity, higher = more binding, comparable within an allelic series) in assay [1] and 11.9 upbm affinity estimate (log intensity, higher = more binding, comparable within an allelic series) in assay [2].
GATCGTTA: the binding signal in assay [1] was 12.3 upbm affinity estimate (log intensity, higher = more binding, comparable within an allelic series); in assay [2] it was 12.8 upbm affinity estimate (log intensity, higher = more binding, comparable within an allelic series).
For the sequence GTCCCAAC, the binding signal in assay [1] was 7.52 upbm affinity estimate (log intensity, higher = more binding, comparable within an allelic series); in assay [2], 7.63 upbm affinity estimate (log intensity, higher = more binding, comparable within an allelic series).
